Inconclusive results are not listed. A call without a number means that no potency is given here. Calls of active or inactive are those of the source. The call rests on the fitted dose curve; in most records, active means well fitted inhibition curve with a large enough effect; inconclusive means small, poorly fitted or top-dose-only effect; inactive means flat fitted curve, though single readings scatter.
These compounds were tested against Phospholipid hydroperoxide glutathione peroxidase GPX4 (Homo sapiens) (UniProt P36969) (assay: Primary qHTS Assay for Inhibitors of Recombinant Selenoprotein Glutathione Peroxidase 4 (GPX4) (AID 1845192; further: nearly all actives have a fitted effect of over 65% in size)). Conditions: recombinant GPX4, GR-coupled NADPH fluorescence, 15 min; series mostly up to 50 µM.
Chain of Phospholipid hydroperoxide glutathione peroxidase GPX4 (Homo sapiens) (P36969 whole entry, looked up): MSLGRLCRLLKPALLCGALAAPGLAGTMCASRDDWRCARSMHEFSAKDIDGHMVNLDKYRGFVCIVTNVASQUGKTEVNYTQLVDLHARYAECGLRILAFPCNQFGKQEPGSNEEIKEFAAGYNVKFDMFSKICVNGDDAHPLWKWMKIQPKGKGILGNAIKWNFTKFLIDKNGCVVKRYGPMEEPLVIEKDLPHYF
Summary of the method: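 Steps: GPX4 plus compound, 30 min RT; add GR/GSH/NADPH master mix; start with cumene hydroperoxide; read 340/450 nm fluorescence at 0 and 15 min. Finals were 200 nM GPX4, 1 mM GSH, 0.5 mM CHP, 0.5 mM NADPH, 100 nM GR.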

| Compound | Potency |
| --- | --- |
| CCn1c(=O)c(-c2ccc(Cl)cc2Cl)cc2cnc(Nc3ccc(N4CCNCC4)c(F)c3)nc21 | inactive |
| CCOc1ccc(-n2c([C@@H](C)N(Cc3cccnc3)C(=O)Cc3ccc(OC(F)(F)F)cc3)nc3ncccc3c2=O)cc1 | inactive |
| CNc1nc(Nc2ccc(C(=O)N3CCOCC3)cc2OC)nc2[nH]cc(Cl)c12 | inactive |
| COc1ccccc1-c1ccc(-c2cn(C(=O)N3CCCCC3Cc3ccccc3)nn2)cc1 (stereo not given) | inactive |
| C=C1C(=O)O[C@@H]2C3C(=C(C)[C@@H](O)[C@@H](OC(=O)/C(=C/C)COC(C)=O)[C@@H]12)C(=O)[C@H]1O[C@@]31C (stereo not given in full) | inactive |
| COc1ccccc1C(=O)Nc1cc2c(cc1N1CCCC1)n(C)c(=O)n2C | inactive |
| Cc1cc(C(=O)Nc2cc(Nc3ccc4c(/C=C/c5ccccn5)n[nH]c4c3)ccc2F)n(C)n1 | inactive |
| N#Cc1ccc(COc2ccc(-c3cccc4nc(NC(=O)C5CC5)nn34)cc2)cn1 | inactive |
| COc1cc(CN(CCN)C(=O)c2cccs2)ccc1OCc1ccccc1 | inactive |
| C=C1C(=O)O[C@@H]2C(OC(=O)/C(C)=C\C)/C(C)=C\C(=O)/C=C(\C)C[C@H](O)[C@@H]12 (stereo not given in full) | inactive |
| CCOC(=O)c1csc(Nc2ccc(Cl)cc2)n1 | inactive |
| CNc1nc(NCc2ccc(NS(C)(=O)=O)cc2Cl)cc(-c2ccccn2)n1 | inactive |
| CC(=O)O[C@H]1CC2C(COC(=O)CC(C)C)=CO[C@@H](OC(=O)CC(C)C)C2[C@]12CO2 (stereo not given in full) | inactive |
| CCCN(CCc1ccsc1)C1CCc2c(O)cccc2C1 (stereo not given) | inactive |
| O=C(Nc1ccc(Cl)cc1)Nc1cccc(-c2cccc(N3CCCC3)n2)c1 | inactive |
| O=C(O)C1=CO[C@@H](O[C@@H]2O[C@H](CO)[C@@H](O)[C@H](O)[C@H]2O)[C@@H]2C(CO)=CC[C@H]12 | inactive |
| C/C=C(\C)C(=O)O[C@H]1C=C(CO)C(=O)[C@H](OC(C)=O)[C@H]1C(C)C | inactive |
| Cc1ccc(O)cc1Nc1ccnc(Nc2cccc(C(N)=O)c2)n1 | inactive |
| COc1cc2ncnc(Nc3ccc(F)c(Cl)c3)c2cc1O | inactive |
| COC1CCN(c2cccc(-c3cc(NC(C)=O)nc(-n4nc(C)cc4C)n3)n2)CC1 | inactive |

| Compound | Potency |
| --- | --- |
| C[C@@H]1CC[C@@]23CC[C@]4(C)[C@@](C=CC5[C@@]6(C)CC[C@H](O)C(C)(C)C6CC[C@]54C)(OC2=O)C3[C@H]1C (stereo not given in full) | inactive |
| CC[C@H](C(=O)Nc1ccccc1N1CCCC1)c1ccccc1 | inactive |
| Nc1nc2c(cnn2CCCc2ccc(O)cc2)c2nc(-c3ccco3)nn12 | inactive |
| O=C(Nc1ccc(-c2ccc(Cl)c(Cl)c2)cc1)C1=C(O)c2ccccc2S(=O)(=O)N1 | inactive |
| CC(C)c1ccc(-c2cc(=O)c3ccccc3o2)cc1 | inactive |
| Nc1nc2c(nc(Br)n2[C@@H]2O[C@@H]3COP(=O)(O)O[C@H]3[C@H]2O)c(=O)[nH]1 | inactive |
| CC(=O)O[C@@H]1[C@@H](O)[C@H](O[C@@H]2[C@@H](O)[C@@H](O)[C@H](O[C@H]3[C@H](O[C@H]4[C@H](O[C@H]5CC[C@@]6(C)C(CC[C@]7(C)C6CC=C6[C@@H]8CC(C)(C)CC[C@]8(C(=O)O)CC[C@]67C)[C@]5(C)CO)O[C@H](CO)[C@@H](O)[C@@H]4O)OC[C@@H](O)[C@@H]3O)O[C@H]2C)OC[C@H]1O (stereo not given in full) | inactive |
| CC(C)Nc1nc(Nc2ccccc2)nc(-c2ccccc2)n1 | inactive |
| O=C(Nc1ccc2[nH]nc(-c3ccncc3)c2c1)[C@@H]1CCN(CC(=O)N2CCN(c3ccc(-c4ncccn4)cc3)CC2)C1 | inactive |
| O=C(O)c1cccc(-c2ccc(-c3cn(C(=O)N4CCCCC4Cc4ccccc4)nn3)cc2)c1 (stereo not given) | inactive |
| CN(C)Cc1ccc(-c2cnn3c(-c4cccc(NC(=O)c5cccc(C(F)(F)F)c5)c4)ccnc23)cc1 | inactive |
| O=C(Nc1nnc(-c2ccc3c(c2)OCCO3)o1)C1CCCCC1 | inactive |
| O=C(NCCN1CCC(n2c(=O)[nH]c3ccccc32)CC1)c1ccc2ccccc2c1 | inactive |
| COc1ccccc1C(=O)Nc1cccc(NC(=O)c2cccc(C)c2)c1 | inactive |
| COc1cc2c(cc1O)C1(Cc3ccc4c(c3C1O)OCO4)[N+](C)([O-])CC2 (stereo not given) | inactive |
| COc1ccc2nc(-c3cc(OC)c(OC)c(OC)c3)cc(C(=O)NCC(=O)Nc3ccc(C(C)=O)cc3)c2c1 | inactive |
| c1ccc(-c2cnn3cc(-c4ccc(OCCN5CCOCC5)cc4)cnc23)cc1 | inactive |
| CN1CCN(C2=Nc3ccccc3Nc3ccc(Cl)cc32)CC1 | inactive |
| NCC1CCN(c2nccc(-c3ccc4ccccc4c3)n2)CC1 | inactive |

These compounds were tested against Luciferin 4-monooxygenase (Photinus pyralis) (UniProt P08659) (assay: Primary firefly luciferase (FLuc) qHTS assay for identification of artifact compounds. (AID 1845220; further: nearly all actives have a fitted effect of over 60% in size)). Conditions: purified firefly luciferase, luminescence, 5 min; series mostly up to 54.1 µM.
Summary of the method: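 D-luciferin and ATP (10 uM each, final) in Tris acetate buffer pH 7.6 were incubated with compounds for 15 min at room temperature. The reaction was started with 10 nM Photinus pyralis luciferase and luminescence read after 5 min. Percent inhibition was fitted to a 4-parameter Hill equation.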

| Compound | Potency |
| --- | --- |
| CCOc1ccc(-n2c([C@@H](C)N(Cc3cccnc3)C(=O)Cc3ccc(OC(F)(F)F)cc3)nc3ncccc3c2=O)cc1 | inactive |
| COc1ccccc1C(=O)Nc1cc2c(cc1N1CCCC1)n(C)c(=O)n2C | inactive |
| COc1cc2ncnc(Nc3ccc(F)c(Cl)c3)c2cc1O | inactive |
| C[C@@H]1CC[C@@]23CC[C@]4(C)[C@@](C=CC5[C@@]6(C)CC[C@H](O)C(C)(C)C6CC[C@]54C)(OC2=O)C3[C@H]1C (stereo not given in full) | inactive |
| CC[C@H](C(=O)Nc1ccccc1N1CCCC1)c1ccccc1 | inactive |
| CN1CCN(C2=Nc3ccccc3Nc3ccc(Cl)cc32)CC1 | inactive |
